This excerpt belongs to a sample that is enriched for hits.
JMJD2E inh – qHTS Assay for Inhibitors of Human Jumonji Domain Containing 2E (JMJD2E); Lysine-specific demethylase 4E (Homo sapiens), B2RXH2; JMJD2E catalytic domain, FDH-coupled NADH fluorescence (FDH is formaldehyde dehydrogenase); Potency, µM (doses to about 57.1 µM), for inactives: at the highest dose activity change, negative = inhibition, actives largely listed as inhibitors; 1.6% of 230,000 active; AID 2147, 2009; active = well fitted inhibition curve with a large enough effect, not every such curve was filed as active; inconclusive = small, poorly fitted or top-dose-only effect, or another doubt; inactive = no such curve, though single readings can be large or run the other way;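 also: 0% = wells with enzyme and -100% = buffer wells without enzyme; nearly all actives have a fitted effect of over 50% in size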
APE1 inh-1 – qHTS Assay for Inhibitors of the Human Apurinic/apyrimidinic Endonuclease 1 (APE1); Potency, µM (series often up to 65.8 µM), for inactives: top-dose activity change, negative = inhibition, hits mostly inhibitors; 0.35% of 350,000 active; DNA repair nuclease/redox regulator APEX1 (Homo sapiens), P27695; recombinant APE1, TAMRA/BHQ-2 abasic DNA cleavage fluorescence;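 also: plate controls were vehicle for no effect and reference inhibitor for full effect; nearly all actives have a fitted effect of over 55% in size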
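0.75 nM APE1 + cpd, 15 min RT; start w/ 50 nM TAMRA/BHQ-2 THF-abasic dsDNA; kinetic fluor 525/598 nm ×3 reads @60 s; Δ(read3−read1); normalized to DMSO and NSC13755 control wells.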
RGS12 GoLoco inh – qHTS Assay for Inhibitors of RGS12 GoLoco Motif Activity (Red Fluorophore); Gai1:RGS12 GoLoco peptide FP, rhodamine, 10 min; Potency, µM (titrated, usually from 61.6 µM), without a hit: at the highest dose activity, negative = inhibition, hits mostly inhibitors; 0.44% of 230,000 active; AID 880, 2007; active = well fitted inhibition curve with a large enough effect, not every such curve was filed as active; inactive = no such curve, though single readings can be large or run the other way; also: nearly all actives have a fitted effect of over 30% in size
RECQ1 helicase – qHTS Assay for Inhibitors of RecQ-Like Dna Helicase 1 (RECQ1); 0.54% of 240,000 active; ATP-dependent DNA helicase Q1 (Homo sapiens), P46063; Potency, µM (series often up to 57.3 µM), for inactives: at the top dose activity, negative = inhibition, hits mostly inhibitors; AID 2549, 2010; RECQ1 DNA unwinding, red fluorescence kinetic read;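 also: plate controls were vehicle for no effect and no enzyme for full effect; nearly all actives have a fitted effect of over 30% in size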
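RECQ1T1 50 nM; forked duplex (20 bp + 30-nt ss tails) 200 nM, ATP 2 mM final; pH 8.0, 2 mM MgCl2, 2.5 ug/ml poly(dI-dC); 15 min compound preincubation; discontinuous kinetic read over 2 h at RT.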
L3MBTL1 block – qHTS Assay for the Inhibitors of L3MBTL1 | Lethal(3)malignant brain tumor-like protein 1 (Homo sapiens), Q9Y468 | AlphaScreen L3MBTL1–H3K9me1 peptide binding | Potency, µM (titrated, usually from 57.1 µM), without a hit: top-dose activity, negative = inhibition, most hits filed as inhibitors | 0.66% of 230,000 active; also: nearly all actives have a fitted effect of over 60% in size
Target sequence (Q9Y468 whole entry, looked up): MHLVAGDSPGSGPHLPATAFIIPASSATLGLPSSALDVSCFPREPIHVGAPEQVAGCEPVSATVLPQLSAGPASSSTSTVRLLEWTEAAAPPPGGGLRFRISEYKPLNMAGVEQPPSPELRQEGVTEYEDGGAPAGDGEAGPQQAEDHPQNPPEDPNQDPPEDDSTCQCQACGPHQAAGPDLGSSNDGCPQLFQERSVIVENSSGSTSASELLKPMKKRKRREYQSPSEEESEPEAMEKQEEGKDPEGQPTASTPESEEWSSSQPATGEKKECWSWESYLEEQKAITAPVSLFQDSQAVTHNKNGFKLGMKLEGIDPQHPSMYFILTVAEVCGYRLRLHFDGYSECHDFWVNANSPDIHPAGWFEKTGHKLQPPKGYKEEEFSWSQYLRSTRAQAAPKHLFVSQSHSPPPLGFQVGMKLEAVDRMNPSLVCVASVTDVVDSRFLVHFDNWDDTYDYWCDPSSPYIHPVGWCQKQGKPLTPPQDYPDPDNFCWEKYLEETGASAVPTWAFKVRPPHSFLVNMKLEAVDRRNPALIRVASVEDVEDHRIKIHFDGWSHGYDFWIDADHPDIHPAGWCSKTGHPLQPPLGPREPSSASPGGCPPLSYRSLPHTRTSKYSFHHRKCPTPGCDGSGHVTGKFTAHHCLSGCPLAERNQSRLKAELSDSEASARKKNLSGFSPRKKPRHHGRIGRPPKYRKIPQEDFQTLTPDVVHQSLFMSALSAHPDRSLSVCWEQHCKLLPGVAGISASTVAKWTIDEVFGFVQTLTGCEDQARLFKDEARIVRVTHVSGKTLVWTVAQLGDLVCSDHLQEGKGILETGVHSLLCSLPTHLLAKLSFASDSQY
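First, the protein-peptide complex forms for 30 min at room temperature (L3MBTL1 50 nM, biotinylated H3K9me1 peptide 75 nM). Next, compounds are pin-transferred and incubated 30 min. Finally, AlphaScreen beads are added and read after 30 min.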
BLM helicase inh – qHTS Assay for Inhibitors of Bloom's syndrome helicase (BLM) | RecQ-like DNA helicase BLM (Homo sapiens), P54132 | recombinant BLM DNA unwinding, fluorescence dequenching | Potency, µM (doses to about 56.1 µM), inactives show top-dose activity change, negative = inhibition, hits mostly inhibitors | 0.2% of 350,000 active;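 also: plate controls were vehicle for no effect and no enzyme for full effect; nearly all actives have a fitted effect of over 35% in size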
DNA dye displace – Counterscreen for APE1 Inhibitors: Fluorescent Dye Displacement Assay | Potency, µM (top dose mostly 28.5 µM), without a hit: at the top dose activity change, negative = inhibition, actives largely listed as inhibitors | shares compounds with APE1 inh-1 | 7% of 480 active | DNA fluorescent dye displacement counterscreen, fluorescence;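 also: loss of thiazole orange fluorescence as the dye is displaced from duplex DNA; 0% = ThO with dsDNA and no compound and -100% = ThO without dsDNA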
EndoIV counter – Counterscreen for APE1 Inhibitors: qHTS Assay for Inhibitors of Endonuclease IV. shares compounds with APE1 inh-1. E. coli Endo IV, fluorogenic AP-site DNA cleavage. Potency, µM (titrated, usually from 27.1 µM), without a hit: at the top dose activity change, negative = inhibition, hits mostly inhibitors. 4% of 560 active;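 also: plate controls were uninhibited enzyme wells for no effect and no enzyme buffer wells for full effect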
APE1 inh-2 – Confirmation qHTS Assay for Inhibitors of the Human Apurinic/apyrimidinic Endonuclease 1 (APE1). purified APE1, fluorogenic abasic-site DNA cleavage. 44% of 750 active. Potency, µM (series often up to 57.1 µM), inactives show top-dose activity change, negative = inhibition, most hits filed as inhibitors. shares compounds with APE1 inh-1. AID 2572, 2010; also: nearly all actives have a fitted effect of over 30% in size
APE1 FP – qHTS FP-Based Assay for Inhibitors of the Human Apurinic/apyrimidinic Endonuclease 1 (APE1) | AID 2573, 2010 | shares compounds with APE1 inh-1 | 7% of 480 active | Potency, µM (doses to about 28.5 µM), without a hit: at the top dose activity, negative = inhibition, hits mostly inhibitors | APE1 binding to TAMRA-labelled double-stranded DNA, fluorescence polarization displacement
* = called active by the depositor; i = inactive; ? = inconclusive; · = not tested or not shown; [ ] = remark or other dose. Unless noted, calls follow the shape of the dose curve; as a rule, active = well fitted curve in the direction sought with a large enough effect; inconclusive = small, poorly fitted or top-dose-only effect, or another doubt; inactive = no such curve, though single readings can be large; an effect the other way counts as inactive or inconclusive. Unless noted, % is scaled to controls: 0 for no effect and ±100 for the full control effect; potency is read from the fitted curve at half-maximal effect.

SMILES	JMJD2E inh	APE1 inh-1	RGS12 GoLoco inh	RECQ1 helicase	L3MBTL1 block	BLM helicase inh	DNA dye displace	EndoIV counter	APE1 inh-2	APE1 FP
CO/N=C\[C@@H](NS(=O)(=O)c1ccc(C)cc1)[C@H](C)/C=C\CC(=O)OC	·	29%[12.4 µM]	·	-12%[11.5 µM]	·	-13%[12.4 µM]	·	·	·	·
COc1ccccc1C(=O)Nc1cc2c(cc1N1CCOCC1)n(C)c(=O)n2C	·	·	·	·	·	1%	·	·	·	·
COc1ccc(-c2nnc3ccc(SCC(=O)NCc4ccco4)nn23)cc1	-1%	?	-1%	-28%	-2%	1%	·	·	-10%	·
O=C1/C(=C/c2ccco2)SC(=S)N1CC1CCCO1 (stereo not drawn)	11µM*	10µM*	75%	22µM*	16µM*	-27%	-7%	-3%	7.9µM*	-12%
CCn1c(SCc2nc3sc(C(=O)O)c(C)c3c(=O)[nH]2)nc2ccccc21	-4%	20µM*	76%	?	·	67%	·	·	?	·
O=C1CCCc2oc3ccc(NS(=O)(=O)c4cccc5cccnc45)cc3c21	-1%	?	0%	9%	-2%	-1%	·	·	?	·
N#Cc1c(-c2ccc(Cl)cc2)no[n+]1[O-]	·	-4%	·	·	·	·	·	·	·	·
CC(C)(C)c1ccc(S(=O)(=O)/N=C2\C=C(NS(=O)(=O)c3ccccc3)C(=O)c3ccccc32)cc1	·	16%	·	·	·	-18%	·	·	·	·
Cc1ccc(C(=O)Nc2cccc(C(F)(F)F)c2)cc1Nc1ccccn1	-29%	35µM*	-2%	-19%	·	-13%	-10%	12%	?	2%
O=C(COC(=O)CCNS(=O)(=O)c1cccc(C(F)(F)F)c1)NC(=O)NC1CCCCC1	11%	?	-5%	-11%	·	-6%	-10%	0%	?	3%
O=C(O)c1ccc2c(c1)S(=O)(=O)c1ccccc1C2=O	·	-17%	·	·	·	1%	·	·	·	·
CCOC(=O)CSc1nnc(-c2cc(OC)c(OC)c(OC)c2)o1	8%	2%	13%	-6%	9%	1%	·	·	·	·
CCn1c(SCC(=O)Nc2nccs2)nnc1-c1ccccc1	-7%	1%	-12%	0%	-2%	1%	·	·	·	·
COc1ccccc1-c1noc(-c2ccc(N3CCN(c4ccccc4)CC3)c([N+](=O)[O-])c2)n1	·	·	·	·	·	-7%	·	·	·	·
